Among the data in PubChem BioAssay (NCI) are growth inhibition values, retold here.

This assay is described as follows: NCI Yeast Anticancer Drug Screen. Data for the mlh1 rad18 strain (AID 175). The note with it: S. cerevisiae mlh1 rad18 strain growth inhibition, hits give high values. On the procedure:
Growth inhibition of yeast strains with defined genetic alterations is measured as a screen for potential anti-cancer activity. Selected strains with alterations in DNA damage repair or cell cycle control were exposed to compounds and growth inhibition was measured relative to vehicle treated controls. The strain used in this assay is mlh1 rad18

Setting [1] is: at 5.0 µM (retest, dose inferred, filed as 0.5).
[2] abbreviates: at 50.0 µM (retest, dose inferred, filed as 5.0).

Each structure is given as a SMILES string. Compounds without any hit were thinned out: in the full panel of roughly 79,000, 15% have a hit. Values without a mark were called inactive. Active and inactive are the calls of the source. Rule as the data show it: active = growth inhibition above about 70%; inactive = the rest.

For the molecule `CN(C)CCOc1ccc2c(c1)C/C(=C/c1ncc([N+](=O)[O-])n1C)C2=O`, the growth inhibition is, setting by setting: under setting [1], 53%; under setting [2], 82% (active); (at 50.0 µM) 89.3% (active).

For the molecule `O=C(O)c1ccccc1-c1ccccc1C(=O)Nc1ccc2c(c1)Cc1ccccc1-2`, the growth inhibition reads like this: under setting [1], 6%; under setting [2], 54%; (at 50.0 µM) 76.5% (active).

With `CC(Br)C(=O)c1ccc2cc(Br)c3ccccc3c2c1` (configuration not stated), the growth inhibition is, setting by setting: under setting [1], 9%; under setting [2], 38%; (at 50.0 µM) 68.3%.

With `CCCCCCCCCCC1CCC(=O)O1` (configuration not stated), the growth inhibition under setting [1] is -3%, the growth inhibition under setting [2] is 69% and the growth inhibition (at 50.0 µM) is 92.2% (active).

Consider `O=C(NC(Nc1ccc(F)c(Cl)c1)(C(F)(F)F)C(F)(F)F)C(C(F)(F)F)C(F)(F)F`, for which the growth inhibition is 21% under setting [1], 90% (active) under setting [2] and 93.4% (active) (at 50.0 µM).

For the molecule `CCN(CC)C(C)(C)C(=O)/C=C/c1ccccc1`, the growth inhibition is 57% under setting [1], 95% (active) under setting [2] and 20.4% (at 50.0 µM).

`CCC(=O)c1cccc2ccccc12`: the growth inhibition is 7% under setting [1], 28% under setting [2] and -14.7% (at 50.0 µM).

Consider `O=C1C(=O)c2ccccc2C=C1[N+](=O)[O-]`, for which the growth inhibition is, setting by setting: under setting [1], 0%; under setting [2], 64%; (at 50.0 µM) 68.8%.

As to `CC(/C=C/c1ccc2c(c1)OCO2)[N+](=O)[O-]` (configuration not stated), the growth inhibition by setting is: under setting [1], 66%; under setting [2], 98% (active); (at 50.0 µM) 99.4% (active).

In the case of `CN1c2ccc(Cl)cc2C(=O)NC1c1ccc([N+](=O)[O-])s1` (configuration not stated), the growth inhibition under setting [1] is 2%, the growth inhibition under setting [2] is 98% (active) and the growth inhibition (at 50.0 µM) was 92.8% (active).

For the molecule `CC(O)C(O)C(O)C(/C=N\Nc1ccccc1)=N/Nc1ccccc1` (configuration not stated), the growth inhibition under setting [1] is 7%, the growth inhibition under setting [2] is 65% and the growth inhibition (at 50.0 µM) was 98.9% (active).

Regarding `COc1ccc(/C(C)=N/OC(=O)c2c(-c3ccccc3Cl)noc2C)cc1CN1CCOCC1`, the growth inhibition runs as follows: under setting [1], 53%; under setting [2], 85% (active); (at 50.0 µM) 57.4%.

Turning to `O=C(O)C1CCCCC1c1c2ccc(=O)c(O)c-2oc2c(O)c(O)ccc12` (configuration not stated), the growth inhibition was -3% under setting [1], 84% (active) under setting [2] and 75.3% (active) (at 50.0 µM).

Turning to `C/C(=N\NC(=S)N1CCCCC1)c1cccc(C)n1`, the growth inhibition is 81% (active) under setting [1], 99% (active) under setting [2] and 86.2% (active) (at 50.0 µM).
